This is an account of results in PubChem BioAssay.

The source made the active and inactive calls.

Test [1] in a line: binders of probe aFSTL3 on microarray, primary screen, stem cell growth factor project, biochemical, small-molecule microarray, fluorescence 635/667 (AID 1064).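 Note: measures binding of the biotinylated anti-FSTL3 antibody to printed compounds.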 Particulars: higher = more signal.
Test [2] can be described thus: binders from COS7 lysate, DM2A8 probe, primary screen, torsin A project, cell lysate, small-molecule microarray, fluorescence 635/667 (AID 1065). Particulars: higher = more signal, COS7 lysate expressing mutant human TOR1A.
Test [3] is described as follows: binders of probe aFGF2 on microarray, primary screen, stem cell growth factor project, biochemical, small-molecule microarray, fluorescence 635/667 (AID 1067).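 Note: measures binding of biotinylated aFGF2 protein to printed compounds on slides; z-score merges feature fluorescence and signal-to-noise across triplicate slides.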 Conditions: higher = more signal.
The nature of test [4]: binders of probe aFGF10 on microarray, primary screen, stem cell growth factor project, biochemical, small-molecule microarray, fluorescence 635/667 (AID 1071).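 Note: score merges 667 nm spot intensity and signal to noise from triplicate slides.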 Conditions: higher = more signal.
In test [5] the target is Neurogenic locus notch homolog protein 2 (Homo sapiens) (UniProt Q04721). Briefly: Notch2 binders on small-molecule microarrays, primary screen, biochemical, small-molecule microarray, 635 nm fluorescence, stem cell growth factors (AID 1073). Conditions: Notch2 binding, higher = more signal.
Chain of Neurogenic locus notch homolog protein 2 (Homo sapiens) (Q04721 whole entry, looked up, canonical isoform): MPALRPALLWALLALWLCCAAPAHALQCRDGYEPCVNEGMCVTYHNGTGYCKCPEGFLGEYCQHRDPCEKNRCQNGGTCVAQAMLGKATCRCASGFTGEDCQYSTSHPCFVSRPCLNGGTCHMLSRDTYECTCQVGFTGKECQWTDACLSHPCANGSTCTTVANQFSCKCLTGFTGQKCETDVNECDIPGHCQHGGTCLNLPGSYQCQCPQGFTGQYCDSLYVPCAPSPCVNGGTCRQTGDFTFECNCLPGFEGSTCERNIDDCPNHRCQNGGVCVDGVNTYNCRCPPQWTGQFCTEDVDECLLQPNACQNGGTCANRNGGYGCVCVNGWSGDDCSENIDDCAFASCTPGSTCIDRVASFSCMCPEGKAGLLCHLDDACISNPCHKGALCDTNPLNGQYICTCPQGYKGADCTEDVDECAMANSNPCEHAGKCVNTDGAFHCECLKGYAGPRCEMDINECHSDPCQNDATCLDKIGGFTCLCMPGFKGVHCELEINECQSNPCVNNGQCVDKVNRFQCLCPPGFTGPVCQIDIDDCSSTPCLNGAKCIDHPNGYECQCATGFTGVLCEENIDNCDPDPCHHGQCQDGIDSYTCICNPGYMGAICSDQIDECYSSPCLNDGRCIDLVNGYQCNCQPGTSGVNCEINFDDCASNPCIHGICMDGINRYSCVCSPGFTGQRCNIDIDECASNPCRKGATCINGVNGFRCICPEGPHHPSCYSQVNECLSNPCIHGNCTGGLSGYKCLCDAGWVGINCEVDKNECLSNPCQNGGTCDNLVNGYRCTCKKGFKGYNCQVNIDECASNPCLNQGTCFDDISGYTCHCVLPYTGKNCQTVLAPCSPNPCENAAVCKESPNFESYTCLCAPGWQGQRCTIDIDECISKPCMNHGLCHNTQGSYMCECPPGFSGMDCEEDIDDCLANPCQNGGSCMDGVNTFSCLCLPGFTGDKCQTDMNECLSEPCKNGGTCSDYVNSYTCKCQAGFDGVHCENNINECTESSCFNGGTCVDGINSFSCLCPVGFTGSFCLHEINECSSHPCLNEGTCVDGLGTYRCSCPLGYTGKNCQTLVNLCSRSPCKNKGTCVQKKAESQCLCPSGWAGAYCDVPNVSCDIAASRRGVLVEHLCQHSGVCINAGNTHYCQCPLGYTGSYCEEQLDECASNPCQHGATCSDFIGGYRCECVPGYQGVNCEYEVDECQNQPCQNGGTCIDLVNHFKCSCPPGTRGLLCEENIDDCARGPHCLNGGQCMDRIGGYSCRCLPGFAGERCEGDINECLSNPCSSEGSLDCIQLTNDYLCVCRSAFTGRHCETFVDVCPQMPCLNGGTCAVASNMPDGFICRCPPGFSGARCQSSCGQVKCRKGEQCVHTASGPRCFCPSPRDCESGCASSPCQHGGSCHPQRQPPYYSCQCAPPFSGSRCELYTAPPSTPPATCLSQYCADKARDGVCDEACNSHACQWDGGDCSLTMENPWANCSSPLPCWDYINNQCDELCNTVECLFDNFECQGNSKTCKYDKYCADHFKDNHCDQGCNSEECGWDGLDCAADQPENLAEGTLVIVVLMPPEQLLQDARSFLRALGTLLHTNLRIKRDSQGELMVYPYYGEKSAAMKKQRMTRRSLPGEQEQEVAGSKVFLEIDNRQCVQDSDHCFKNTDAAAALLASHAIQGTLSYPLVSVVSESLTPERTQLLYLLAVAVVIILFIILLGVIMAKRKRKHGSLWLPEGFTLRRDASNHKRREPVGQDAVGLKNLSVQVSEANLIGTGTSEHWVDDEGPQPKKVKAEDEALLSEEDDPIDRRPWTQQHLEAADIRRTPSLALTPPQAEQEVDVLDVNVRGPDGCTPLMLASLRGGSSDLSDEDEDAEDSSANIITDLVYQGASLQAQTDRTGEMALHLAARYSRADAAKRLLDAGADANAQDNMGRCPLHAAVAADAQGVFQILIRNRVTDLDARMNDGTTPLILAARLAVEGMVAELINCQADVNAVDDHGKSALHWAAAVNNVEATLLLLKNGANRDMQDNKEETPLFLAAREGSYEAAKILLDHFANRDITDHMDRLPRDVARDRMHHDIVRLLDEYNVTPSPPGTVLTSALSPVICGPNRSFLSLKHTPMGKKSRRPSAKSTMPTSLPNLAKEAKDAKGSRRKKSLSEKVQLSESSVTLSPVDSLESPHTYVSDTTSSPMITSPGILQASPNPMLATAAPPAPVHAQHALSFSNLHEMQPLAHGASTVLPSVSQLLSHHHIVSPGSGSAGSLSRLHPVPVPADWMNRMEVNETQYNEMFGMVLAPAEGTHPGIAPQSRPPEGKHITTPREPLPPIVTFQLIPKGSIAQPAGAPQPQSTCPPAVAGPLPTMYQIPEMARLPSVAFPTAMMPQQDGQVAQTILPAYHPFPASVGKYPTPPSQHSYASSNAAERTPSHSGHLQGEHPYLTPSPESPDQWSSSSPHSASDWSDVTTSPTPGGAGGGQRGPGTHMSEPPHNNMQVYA
In test [6] the target is Pro-neuregulin-1, membrane-bound isoform (Homo sapiens) (UniProt Q02297). Briefly: NRG1 binders on small-molecule microarrays, primary screen, psychiatric disease protein project, biochemical, small-molecule microarray, fluorescence 635/667 (AID 1075).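 Note: score combines 667 nm spot fluorescence with signal to noise.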 Conditions: NRG1 binding, 635 nm fluorescence, higher = more signal.
Chain of Pro-neuregulin-1, membrane-bound isoform (Homo sapiens) (Q02297 whole entry, looked up, the tested form may be a part, canonical isoform): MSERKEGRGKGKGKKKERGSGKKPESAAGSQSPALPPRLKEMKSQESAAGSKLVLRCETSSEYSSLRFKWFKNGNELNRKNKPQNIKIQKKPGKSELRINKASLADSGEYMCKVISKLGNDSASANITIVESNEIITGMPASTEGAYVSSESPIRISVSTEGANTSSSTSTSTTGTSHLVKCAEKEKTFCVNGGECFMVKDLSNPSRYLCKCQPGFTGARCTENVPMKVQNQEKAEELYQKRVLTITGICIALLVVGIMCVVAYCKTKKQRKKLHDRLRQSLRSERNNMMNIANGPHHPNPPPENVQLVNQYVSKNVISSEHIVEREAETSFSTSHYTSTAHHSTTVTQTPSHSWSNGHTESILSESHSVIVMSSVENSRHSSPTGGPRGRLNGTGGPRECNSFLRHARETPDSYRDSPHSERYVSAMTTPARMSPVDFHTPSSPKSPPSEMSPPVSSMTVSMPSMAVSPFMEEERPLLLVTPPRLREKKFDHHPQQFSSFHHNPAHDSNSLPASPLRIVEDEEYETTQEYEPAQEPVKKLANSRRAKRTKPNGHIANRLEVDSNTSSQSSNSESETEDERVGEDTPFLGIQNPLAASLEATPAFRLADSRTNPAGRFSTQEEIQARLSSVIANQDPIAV
Test [7] has as its system Neuregulin-1 EGF-like domain. Briefly: binders of neuregulin-1 EGF-like domain, primary screen, biochemical, small-molecule microarray, 635 nm fluorescence (AID 1081).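 Note: binding of the protein to compounds printed on small-molecule microarray slides.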 Conditions: small-molecule microarray binding, higher = more signal.
Test [8] in a line: FRG1 promoter luciferase signal modulators, primary screen, FRG1 inhibition for FSHD, cell-based, C2C12 myotubes, firefly/Renilla luciferase, luminescence (AID 1084). Particulars: higher = more signal, called active from +8 up or from −8 down.
Test [9] is described as follows: binders of probe aFST on microarray, primary screen, stem cell growth factor project, biochemical, small-molecule microarray, fluorescence 635/667 (AID 1086).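 Note: score merges 667 nm fluorescence with signal-to-noise of each printed compound spot.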 Particulars: higher = more signal.
A short description of test [10]: binders of probe aHhip on microarray, primary screen, stem cell growth factor project, biochemical, small-molecule microarray, fluorescence 635/667 (AID 1087).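 Note: score merges spot fluorescence at 667nm with spot signal to noise ratio.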 Conditions: higher = more signal.

For the compound `COCCOC(=O)N1C(=O)[C@@]2(c3ccccc31)[C@H](c1ccc(OCCO)cc1)N1[C@H](c3ccccc3)[C@H](c3ccccc3)OC(=O)[C@H]1[C@@H]2C(=O)Nc1nc2ccccc2s1`, the composite z-score was -0.436 in test [1]; -0.504 in [2]; -0.0848 in test [3]; 0.26 in test [4]; 0.829 in test [5]; 1.07 in test [6]. Moreover, the results for the composite z-score in test [7], in [9] and in test [10] were 1.25, 0.439 and 0.154, respectively. Further, the z-score in test [8] is -0.567 (inactive).

In the case of `COc1cc2c(cc1OC)CN(C(=O)[C@H]1[C@@H]3C(=O)O[C@@H](c4ccccc4)[C@@H](c4ccccc4)N3[C@@H](c3ccc(OCCO)cc3)[C@]13C(=O)Nc1ccc(C#CC4(O)CCCCCC4)cc13)CC2`, the composite z-score was 1.18 in test [1]; 0.774 in test [2]; -0.0358 in test [3]; 0.326 in [4]; 1.51 in test [5]; 1.25 in test [6]. For the same compound, the values for the composite z-score in [7], in [9] and in test [10] were 1.32, 1.6 and 1.65, respectively. In addition, the z-score in [8] is -0.126 (inactive).

Regarding `O=C1O[C@@H](c2ccccc2)[C@@H](c2ccccc2)N2[C@@H](c3ccccc3OCCO)[C@]3(C(=O)Nc4ccc(C#CC5=CCCCC5)cc43)[C@@H](C(=O)NC[C@H](O)c3ccccc3)[C@H]12`, the composite z-score in test [1] is -0.595; in test [2] it was 2.06; in test [3] it was 0.0296; in [4], 0.648; in test [5] it was 0.948; in [6] it was 1.42. Besides, the values for the composite z-score in [7], in test [9] and in [10] were 1.01, 0.517 and -0.0391, respectively. Further, the z-score in [8] was -0.279 (inactive).

On to `CCCC=C(CCC)[C@@H](NP(=O)(c1ccccc1)c1ccccc1)c1ccc(C(F)(F)F)cc1`, for which the composite z-score in test [1] was -0.176; in test [2] it was 0.158; in test [3], -0.0975; in test [4], 0.0842; in test [5] it was 0.131; in [6], 1.74. The composite z-score in test [7] came out at 0.557; in test [9], 0.237; in test [10], 0.0216. In addition, in [8], the z-score is 1.96 (inactive).

As to `NC(=O)NCC#Cc1ccc2c(c1)[C@]1(C(=O)N2)[C@H](C(=O)O)[C@H]2C(=O)O[C@H](c3ccccc3)[C@H](c3ccccc3)N2[C@@H]1c1ccccc1OCCO`, the composite z-score in test [1] was 0.991; in test [2], 0.396; in test [3], -0.0749; in test [4], 0.776; in test [5], 0.231; in test [6], 1.99. For the same compound, the composite z-score in test [7] came out at 1.01; in test [9] it was 0.734; in test [10] it was 0.291. The z-score in test [8] was -0.765 (inactive).

As to `CCOC(=O)C1=CC[C@@H](c2ccccc2)N(S(=O)(=O)c2ccc(C)cc2)C1`, the composite z-score in [1] is 0.694; in test [2], 0.235; in test [3], 0.0497; in [4], -0.0495; in test [5], 0.681; in test [6] it was -0.273. The composite z-score in test [7] stood at 0.643; in test [9] it was 0.648; in test [10] it was 0.0274. In addition, in test [8], the z-score was -3.73 (inactive).

Regarding `C=C(CCCC)C(=O)CC[C@@H](OC(=O)c1ccccc1-c1ccccc1C(=O)O)c1cccc(OCCO)c1`, the composite z-score in test [1] was -0.208; in test [2] it was 0.996; in [3], -0.129; in test [4], 0.166; in test [5], -0.404; in [6] it was 0.143. The composite z-score in [7] is 0.742; in [9], -0.499; in [10], -0.249. Moreover, the z-score in [8] was 0.238 (inactive).

With `CN(C)CCCNC(=O)[C@@H]1c2ccccc2C(=O)N(Cc2ccc(OC(F)(F)F)cc2)[C@H]1c1ccc(CO)cc1`, the composite z-score in test [1] was -0.212; in test [2] it was -0.103; in test [3], -0.113; in test [4] it was -0.133; in test [5] it was -0.0854; in [6] it was 1.22. Also, the results for the composite z-score in test [7], in test [9] and in [10] were 1.15, 0.18 and 0.287, respectively. In [8], the z-score was -1.22 (inactive).

With `COCCOC(=O)N1C(=O)[C@@]2(c3cc(C#CC4(O)CCCCCC4)ccc31)[C@H](C(N)=O)[C@H]1C(=O)O[C@H](c3ccccc3)[C@H](c3ccccc3)N1[C@@H]2c1ccccc1OCCO`, the composite z-score came to 0.591 in [1]; 1.71 in test [2]; 0.121 in [3]; 0.859 in test [4]; 1.25 in [5]; 0.735 in test [6]. Also, the composite z-score in test [7] was determined as 1.3; in [9], 0.239; in [10] it was 0.141. Further, the z-score in [8] was 0.129 (inactive).

For the compound `C#CCNC(=O)[C@H](Cc1ccccc1)NC(=O)[C@@H](N=[N+]=[N-])C(C)C`, the composite z-score was -0.57 in test [1]; -0.003 in test [2]; -0.0894 in test [3]; 0.334 in test [4]; 1.04 in test [5]; 0.452 in test [6]. In addition, the composite z-score in test [7] is 1.08; in [9], 0.16; in test [10], -0.409. For the same compound, the z-score in [8] is 0.171 (inactive).

As to `O=C1OCC=C[C@H]2OC34C=CCN(c5ccc(Cl)cc5)C(=O)[C@H]3N(CCCCCO)C(=O)[C@@H]4[C@@H]12` (stereo not given in full), the composite z-score is 0.716 in test [1]; 1.77 in [2]; -0.163 in test [3]; -0.815 in test [4]; -1.07 in test [5]; -0.0571 in test [6]. For the same compound, the values for the composite z-score in test [7], in test [9] and in test [10] were 1.06, -0.354 and -0.236, respectively. In test [8], the z-score was -0.633 (inactive).

`COc1ccc([Si](C)(C)[C@H]2[C@H](CCO)O[C@@]3(C(=O)N(Cc4cccc(N5CCCCC5=O)c4)c4ccccc43)[C@@H]2C)cc1`: the composite z-score is -0.337 in test [1]; 0.154 in test [2]; -0.081 in [3]; 0.375 in [4]; 0.87 in test [5]; 0.652 in test [6]. Also, the composite z-score in test [7] was 1.2; in test [9], 0.327; in test [10], 0.176. In addition, in test [8], the z-score is -2.32 (inactive).

As for `CO[C@H]1O[C@H](CO)[C@@H](OC(=O)Nc2ccccc2-c2ccccc2)[C@H](OC(=O)Nc2ccc3c(c2)OCO3)[C@@H]1OC(=O)Nc1ccc2c(c1)OCO2`, the composite z-score in test [1] came to 0.0632; in test [2], 0.291; in [3], 0.0826; in test [4], 0.733; in test [5], 1.44; in test [6] it was 1.62. For the same compound, the composite z-score in test [7] came to 1.4; in [9], 1.2; in test [10], 0.141. For the same compound, the z-score in [8] was 5.64 (inactive).

As to `CC(=O)n1cc(C(O)C2C=CC3C(=O)N(Cc4ccccc4)C(=O)C3N2n2cnnc2)c2ccccc21` (stereo not given), the composite z-score is -0.317 in test [1]; 0.47 in test [2]; -0.0218 in [3]; -0.0821 in test [4]; 0.145 in test [5]; -0.0307 in [6]. The composite z-score in test [7] was 0.351; in [9], 0.426; in test [10], -0.268. For the same compound, the z-score in test [8] is 0.186 (inactive).

On to `C=CCOC(=O)[C@@H]1[C@H]2C(=O)O[C@H](c3ccccc3)[C@H](c3ccccc3)N2[C@H](c2ccc(OCCOC(=O)[C@H]3C[C@H]4C(=O)N[C@@H](CC(C)C)C(=O)N4[C@H]3c3ccc(O)cc3)cc2)[C@@]12C(=O)Nc1ccc(I)cc12`, for which the composite z-score in [1] stood at 0.054; in test [2] it was 1.42; in [3], 0.0333; in test [4], 0.868; in test [5], 0.718; in test [6], 0.535. Moreover, the composite z-score in test [7] was 1.35; in [9], 0.496; in test [10], -0.0994. In addition, the z-score in test [8] was -0.477 (inactive).

For the compound `O=c1cccc(-c2cccc(Cl)c2)o1`, the composite z-score was -0.118 in test [1]; -0.341 in [2]; -0.0937 in test [3]; 0.299 in test [4]; -0.0173 in test [5]; -0.0364 in [6]. Moreover, the composite z-score in test [7] was 0.409; in test [9], 0.433; in [10] it was -0.223. Further, the z-score in test [8] is 2.02 (inactive).

For `COc1ccc([Si](C)(C)[C@@H]2[C@@H](CCn3cc([C@H](O)c4ccccc4)nn3)O[C@]3(C(=O)N(Cc4ccc(N5CCOC5=O)cc4)c4ccccc43)[C@H]2C)cc1`, the composite z-score in test [1] was -0.28; in test [2], 0.882; in test [3] it was -0.0658; in test [4], 0.512; in [5] it was 0.62; in [6], 0.61. Moreover, the composite z-score in test [7] was found to be 0.825; in test [9], 0.137; in [10], 0.0854. The z-score in test [8] is 0.216 (inactive).
